Screens deposited in PubChem by several laboratories.
This is a sample that favours compounds with a hit; in the whole collection about 4.2% have one here.
TIM10 inh – inhibits growth of TIM10 yeast strain; S. cerevisiae TIM10 strain growth, BacTiter-Glo luminescence, 24 h; inhibition, % at 10 µM; hit rate 1.4% among 330,000; AID 463195;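 active = inhibition of 40% or more at the single tested concentration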;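 note: wild-type TIM10 isogenic control strain grown at permissive 25 °C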
tim10-1 inh – inhibits growth of tim10-1 mutant yeast; AID 463190; hit rate 2.2% among 330,000; inhibition, % at 20 µM; S. cerevisiae tim10-1 ts strain growth, BacTiter-Glo, 24 h;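 active = inhibition of at least 40%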;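 note: mutant grown at 25 °C; 0% = DMSO wells with yeast and 100% = wells holding no yeast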
V-ATPase pH – alters yeast V-ATPase proton transport. S. cerevisiae, pHLuorin cytosolic pH fluorescence. response, % at 10 µM. hit rate 0.37% among 350,000. AID 504577; in the data active = response mostly above about 7.3%, no sharp cut-off; inactive = mostly below about 5.4%; note: actives read high
NALP1 yeast inh – NALP1 inhibition; AID 2071; hit rate 0.61% among 280,000; inhibition, % at 10 µM; S. cerevisiae NALP1/ASC/caspase-1 growth, X-gal OD620, 72 h; in the data active = inhibition mostly above about 24%, no sharp cut-off; inactive = mostly below about 32%
NALP3 yeast inh – inhibitors of NALP3 inflammasome in yeast; hit rate 0.39% among 330,000; inhibition, % at 10 µM; Yeast reconstituted NLRP3/ASC/caspase-1, beta-gal luminescence, 24 h; AID 2825;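 active = inhibition of 50% or more; inactive = inhibition below 50%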;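 note: plate controls were induced DMSO wells for no effect and uninduced yeast grown without galactose for full effect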
tim23-1 inh – inhibits growth of tim23-1 mutant yeast; AID 463212; inhibition, % at 20 µM; hit rate 1.3% among 330,000; S. cerevisiae tim23-1 growth, BacTiter-Glo luminescence, 24 h;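 active = growth inhibition of the mutant yeast at or above 50%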;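 note: temperature-sensitive mutant grown at 25 °C; plate controls were DMSO-treated mutant yeast for no effect and medium wells lacking yeast for full effect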
tim10-1 confirm – confirmation of tim10-1 mutant yeast growth inhibitors; shares compounds with tim10-1 inh; S. cerevisiae tim10-1 ts strain growth, BacTiter-Glo, 24 h; inhibition, % at 20 µM; hit rate 56% among 7,400; AID 463213;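 active = inhibition of yeast growth at or above a set limit in either of two repeat tests at 20 µM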;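 note: tim10-1 mutant grown at permissive 25 °C to find synthetic lethal compounds; 0% = DMSO yeast wells and 100% = medium wells without yeast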
tim10 confirm – confirmation of TIM10 yeast growth inhibitors | shares compounds with TIM10 inh | S. cerevisiae tim10 strain growth, BacTiter-Glo luminescence, 24 h | inhibition, % at 10 µM | hit rate 63% among 4,600 | AID 463215;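 active = inhibition of yeast growth at or above a set limit in either of two replicates at 10 µM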;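 note: this counterscreen used the strain with wild-type TIM10; 0% = yeast with DMSO and 100% = medium wells lacking yeast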
Starred values were filed as active, the others as inactive; / = no result given.

SMILES	TIM10 inh	tim10-1 inh	V-ATPase pH	NALP1 yeast inh	NALP3 yeast inh	tim23-1 inh	tim10-1 confirm	tim10 confirm
O=C1CS/C(=C/C(=O)c2ccccc2)N1	5	-25	3	-8	46	35	/	/
C=CCSc1nc(N)c(C(=O)Nc2ccccc2)cc1C#N	-31	-34	-1	15	38	-9	/	/
CCN1CCCC1CNS(=O)(=O)c1ccc(C(=O)Nc2ccccc2)cc1 (centres undefined)	1	-9	2	17	19	11	/	/
Clc1ccc(CN2CCc3c([nH]c4ccccc34)C2)cc1Cl	41*	75*	-2	27	19	42	75*	58*
COc1ccc(-c2nc(-c3ccccc3)nc(N3CCN(C)CC3)c2C#N)cc1	53*	45*	-1	0	33	50	22	26
C=CCNc1nnc(SC2CC(=O)N(c3ccc(OCCC)cc3)C2=O)s1 (centres undefined)	68*	63*	-2	-28	19	46	74*	69*
Cc1ccc(-c2nn(-c3ccccc3)c3[nH]c(=O)c(CNCc4ccccc4)cc23)cc1	43*	52*	0	11	25	47	47*	42*
COc1ccc(C(=O)n2c(SC)nc3cc4c(cc32)OCCO4)cc1	47*	43*	-1	13	26	44	37*	21
O=S(=O)(NCCSc1ccc(Cl)cc1)c1ccc(F)cc1	41*	44*	-1	2	24	31	35*	12
O=C(O)c1ccc(N/N=C/c2cc3cc4c(cc3nc2Cl)OCCO4)cc1	9	-5	-2	/	4	4	/	/
Cc1ccc(C(C)C)c(OCc2nc(-c3nonc3N)no2)c1	-2	-4	-2	5	27	1	/	/
O=C(Nc1nc2ccc(Cl)cc2s1)C1CC1	46*	41*	-4	/	-11	33	43*	46*
CCN(CC)/C(Sc1ccccc1)=C(/C(Cl)=C(Cl)Cl)[N+](=O)[O-]	42*	46*	5	-16	-11	39	33*	35*
CN(Cc1ccccc1)C(=O)c1cc2cc(F)ccc2[nH]1	-1	-6	1	4	31	13	/	/
CC(C(=O)NCCCN1CCOCC1)n1cccc1C(=O)c1ccccc1 (centres undefined)	-12	7	-3	2	15	6	/	/
CC(C)N1CCC2(CC1)N=C(c1ccc3c(c1)OCO3)CC(c1cc(Cl)ccc1O)N2 (centres undefined)	51*	53*	-1	68*	40	42	45*	51*
COc1ccccc1CC(=O)O/N=C(\N)c1ccccn1	2	-5	8	3	9	-2	/	/
CCOC(=O)C1CCN(C(=O)c2sc3nc(-c4ccccc4)cn3c2C)CC1	57*	66*	0	-12	0	41	60*	52*
O=[N+]([O-])c1nn(-c2ccc3c(c2)OCCO3)n(O)c1=NC1CCCCC1	49*	56*	-2	18	16	46	46*	43*
Cc1ccc(S(=O)(=O)NNC(=O)c2ccccc2-n2cccc2)cc1	22	34	-1	11	-16	27	/	/
Cc1c(Cl)cccc1NC(=O)CC1SCCNC1=O (centres undefined)	-11	6	-1	3	-3	-1	/	/
O=C(Nc1ncc2c(n1)-c1ccccc1CC2)c1cccc(Cl)c1	44*	49*	-5	3	-5	40	43*	23
Cn1c2ccccc2c(=O)c2c(=O)n(-c3ccccc3)c(-c3ccc(C(C)(C)C)cc3)nc21	82*	48*	0	3	15	47	-5	-8
COc1cc(C)c(C(C)C)cc1S(=O)(=O)N1CCOCC1	-1	21	2	5	5	9	/	/
CC1=CC(C)(C)N2C(=O)C3(SCC(=O)N3c3ccc(F)cc3)c3cc(C)cc1c32 (centres undefined)	41*	46*	-2	-2	3	43	26	37*
SMILES	TIM10 inh	tim10-1 inh	V-ATPase pH	NALP1 yeast inh	NALP3 yeast inh	tim23-1 inh	tim10-1 confirm	tim10 confirm
O=C(/C=C/c1ccco1)NC(=S)Nc1cc(C(F)(F)F)ccc1N1CCOCC1	32	39	1	37	25	22	/	/
CC(=O)OC1CCC2(C)C(=CCC3C2CCC2(C)C3CC3OC4(CCC(C)CN4)C(C)C32)C1 (centres undefined)	44*	41*	2	/	2	42	34*	22
COc1cccc(/C=N/NC(=O)c2c(C)nc3ccc(Br)cn23)c1O	45*	41*	1	5	22	11	19	61*
O=C(/C=C/c1cc2ccccc2o1)c1ccccc1O	58*	41*	3	15	13	48	49*	58*
CC1=C(C(=O)Nc2ccccc2C)C2(CCCCC2)C(C(N)=O)C(=S)N1 (centres undefined)	11	12	-6	13	12	15	/	/
Cc1ccc2cccc(OCc3ccc(F)cc3)c2n1	1	17	-2	0	15	28	/	/
C=CCSc1nc2ccccc2n1C(=O)/C=C/c1cc(OC)c(OC)c(OC)c1	43*	45*	-4	4	42	44	49*	41*
Cc1cc(C)c(S(=O)(=O)ON2C(=O)c3ccccc3C2=O)cc1C	45*	71*	-1	7	26	14	60*	74*
CCSc1nnc([C@H](Cc2ccccc2)NC(=O)OC(C)(C)C)o1	23	25	2	10	4	14	/	/
CCCNC(=O)CN1CCN(S(=O)(=O)c2ccc(Br)s2)CC1	1	5	2	/	9	28	/	/
O=C(COc1c(F)c(F)c(C(F)(F)F)c(F)c1F)Nc1ccc(N2CCOCC2)c(Cl)c1	43*	58*	-4	40	20	41	45*	34*
CC(C)CCNc1nc2c(c(=O)n(Cc3cccc(F)c3)c(=O)n2C)n1C	46*	47*	2	-3	2	34	26	34*
CCC(=O)N1CCN(c2nc(CC)nc3sc4c(c23)CCCC4)CC1	-18	-42	3	14	-4	-15	/	/
Cc1nc2scc(-c3cccs3)c2c(=O)n1CC(=O)O	-3	8	2	38	11	15	/	/
Cc1ccc(N2CCN(C(=S)c3ccc(N(C)C)cc3)CC2)cc1	27	23	3	13	3	31	/	/
Cn1cc(-c2nc3ccccc3[nH]2)c2ccccc21	71*	41*	8	-37	32	-10	27	-3
O=c1c2ccccc2nc2c3ccccc3c(NCc3cccnc3)nn12	49*	54*	9	14	13	24	64*	51*
CN(CCCNC(=O)c1cc2c(Cl)nc3ccccc3c2s1)Cc1ccccc1	43*	53*	2	20	29	11	41*	44*
